Screening data: PubChem, National Center for Advancing Translational Sciences (NCATS)
A selection: hits, their analogues and other compounds. The true share with any hit is near 19%.
TDP1 cell noCPT – qHTS for Inhibitors of human tyrosyl-DNA phosphodiesterase 1 (TDP1): qHTS in cells in absence of CPT; DT40 Tdp1-/- hTDP1 cells, no CPT, ATP luminescence, 48 h; Potency, µM (titrated, usually from 46.2 µM), for the others: top-dose activity change, negative = growth inhibition, actives largely listed as inhibitors; 420,000 compounds, 15% hits; AID 686978, 2013; also: potency is read from the fitted curve at half-maximal effect; nearly all actives have a fitted effect of over 55% in size
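Seeded 400 DT40-hTDP1 cells/well (vehicle DMSO, no 20 nM CPT); pinned compounds; ≥48 hr at 37 °C; CellTiter-Glo luminescence as viability measure.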
IL-1B inflam inh – inflammasome signaling inhibition, IL-1 beta readout. activity change, % at 57.5 µM. THP-1 LPS/ATP IL-1B secretion, AlphaLISA, 16 h; hits give low values. 360,000 compounds, 4.7% hits; in the data active = activity change below about -50%; inconclusive = mostly about -30% to -49%
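Secreted IL-1B measured by AlphaLISA bead assay after 16 h compound exposure of THP-1 cells; compounds (final up to 57.5 uM) added 1 h before LPS (250 ng/mL) and ATP (1.25 mM) stimulation; lower signal means less secretion.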
HT1080NT lethal – kills 2HG-producing HT-1080-NT fibrosarcoma cells. 360,000 compounds, 1.6% hits. HT-1080-NT fibrosarcoma viability, CellTiter-Glo ATP luminescence, 48 h. Potency, µM (doses to about 46.1 µM), for the others: top-dose activity, negative = less viability, actives largely listed as cytotoxic;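 also: NT is the 2HG producing partner of a matched IDH1 knockdown line; potency is read from the fitted curve at half-maximal effect; 0% = DMSO-treated cells and -100% = media-only wells without cells; nearly all actives have a fitted effect of over 55% in size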
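Viability of the 2HG-overproducing fibrosarcoma line after 48 hours of compound exposure at 37 degrees C was determined by luminescence with CellTiter-Glo, and concentration-effect curves were then fitted and categorized.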
TDP1 cell CPT – DT40-hTDP1 cell growth loss with CPT; Potency, µM (doses to about 46.2 µM), inactives show at the top dose activity change, negative = growth inhibition, usual class: inhibitors; 420,000 compounds, 12% hits; AID 686979; chicken DT40 Tdp1-/-;hTDP1 cells + 20 nM CPT, ATP luminescence, 48 h; also: potency is read from the fitted curve at half-maximal effect; nearly all actives have a fitted effect of over 55% in size
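Cell growth measured by CellTiter-Glo luminescence after a minimum 48 h, 37 C compound exposure with 20 nM CPT in Tdp1-knockout DT40 cells stably expressing hTDP1, seeded 400/well; qHTS titration format.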
HT1080 IDH1KD tx – toxicity to HT-1080 IDH1 knockdown cells (counter line). HT-1080 IDH1 knockdown viability, ATP luminescence, 48 h. Potency, µM (highest dose often 46.1 µM), for the others: at the top dose activity, negative = toxicity, hits mostly cytotoxic. 360,000 compounds, 2% hits. AID 686971;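 also: potency is read from the fitted curve at half-maximal effect; 0% = DMSO wells and -100% = cell-free medium wells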
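After a 2 h attachment period, IDH1KD HT-1080 cells took pin-transferred compound for 48 h at 37 °C; ATP-based luminescence after 10 min room-temperature reagent incubation reported viability.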
Active calls of the source: *; ? = inconclusive; . = no result given; ! = not active in a repeat. Unless noted, calls follow the shape of the dose curve; as a rule, active = well fitted curve in the direction sought with a large enough effect; inconclusive = small, poorly fitted or top-dose-only effect, or another doubt; inactive = no such curve, though single readings can be large; an effect the other way counts as inactive or inconclusive. Unless noted, % is scaled to controls: 0 for no effect and ±100 for the full control effect.

SMILES	TDP1 cell noCPT	IL-1B inflam inh	HT1080NT lethal	TDP1 cell CPT	HT1080 IDH1KD tx
Cc1cc(C)c(NC(=O)CSc2nc(COc3ccccc3)nc3ccccc23)c(C)c1	18.4µM*	-63.5*	8.3%	23.1µM*	?
CCOC(=O)/C=C1\CC(C(=O)OCC)Oc2c(OC)cccc21 (centres undefined)	23.1µM*!	14.4	4.6%	?	1.1%
Cc1cc(C)n(-c2ccc(NC(=O)C3CCCCN3C(=O)c3cc(C)oc3C)cc2)n1 (centres undefined)	?	-6.9	-7.7%	14.6µM*	0.0%
CCCCCOCC(O)CCC(=O)NN (centres undefined)	-2.3%	0.0	5.4%	-8.0%	11.2%
C=CCOc1ccccc1CNc1ccc2c(c1)OCCO2	11.6µM*	-75.0*	?	14.6µM*	?
Cc1ccc(-c2nc(C(=O)NCC3CCCO3)cc3c2[nH]c2ccccc23)cc1 (centres undefined)	1.84µM*	-59.5*	?	2.31µM*	-28.3%
CCOC(=O)C1(C(=O)OCC)C(C(=O)c2ccccc2)C1c1ccccc1 (centres undefined)	?	-11.3	2.1%	?	2.3%
COc1cccc(C(=O)N/N=C(\C)CC(=O)Nc2ccc(N(C)C)cc2)c1	-2.3%	-88.7*	?	-0.4%	-23.3%
Cn1c(=O)c2c(ncn2CC(=O)Nc2nccs2)n(C)c1=O	-0.2%	34.1	1.4%	1.9%	1.8%
CC(C)(C)OC(=O)C[C@H]1C/C=C\C[C@@H](CC(=O)N(CCO)Cc2ccccc2)C(=O)NC[C@@H](c2ccccc2)OC1=O	18.4µM*	-7.6	-0.1%	?	2.6%
COCCN(Cc1ccccc1)C(=O)c1cccc(S(=O)(=O)N2CCN(c3ccccc3)CC2)c1	16.4µM*	-5.5	-3.7%	?	-2.0%
COc1ccc(/C=C2\Cc3ccccc3C2=O)cc1OC	?	-0.6	2.5%	-19.0%	4.7%
OC[C@H]1O[C@@H](n2cnc3cncnc32)[C@H](O)[C@@H]1O	0.461µM*	.	.	0.259µM*	.
CCN1CCN(CCOc2ccc(Cl)cc2)CC1	-11.0%	11.5	-0.4%	-3.8%	-1.8%
COc1ccc(CNC(=O)C2(C)Cc3c(-c4ccccc4)ccnc3O2)cc1OC (centres undefined)	?	23.3	-20.2%	?	-27.6%
CCCn1c(O)c(C=Nc2ccccc2)sc1=S	?	-9.0	-19.1%	-4.7%	-3.7%
Cc1cc2nc(C3CCCCC3)c(Cc3ccsc3)n2c(C)c1Br	?	69.9	?	?	?
CCc1ccc(NC(=O)CSc2nccn2C2CCCC2)cc1	?	.	.	18.4µM*	.
O=C(NCCC(=O)N1CCCC(C(F)(F)F)C1)c1ccccc1Cl (centres undefined)	-11.8%	1.5	6.2%	-2.6%	7.8%
CCOC(=O)N1CCN(c2c(NCc3ccccc3OC)c(=O)c2=O)CC1	?	18.6	-2.6%	?	-5.4%
FC(F)(F)c1cccc(-c2cncc(N3CCN(CCN4CCCC4)CC3)n2)c1	16.4µM*	-25.9	?	23.1µM*	?
CCn1c(SCC(=O)Nc2ccccc2)nnc1-c1cccs1	-1.1%	0.0	0.7%	12.0%	-0.3%
Nc1nnnn1-c1cccc([N+](=O)[O-])c1	-17.4%	14.9	0.4%	-2.5%	4.2%
Cc1ccc(NC(=O)C(=O)NCc2ccc(Cl)cc2)cc1	-20.7%	.	.	7.2%	.
Cc1ccc2[nH]c(=O)c3cc(C(=O)NC(C)C)sc3c2c1	?	.	12.3%	?	8.7%
CCn1c(=O)c(C(=O)CN2CCc3ccccc32)c(N)n(Cc2ccccc2)c1=O	?	0.0	-1.7%	?	?
CN(C)c1cc[n+](CC(=O)Nc2ccc(OC(F)F)cc2)cc1	14.6µM*	-11.7	-20.4%	23.1µM*	?
CC1Sc2ccc(S(=O)(=O)CCC(=O)N(C)Cc3ccccc3)cc2NC1=O (centres undefined)	?	28.6	-2.3%	18.4µM*	-4.2%
